# Source: PubChem BioAssay (NCATS)
# Results filed as inconclusive are left out. A call without a number means that no potency is given here. The source made the active and inactive calls. Calls follow the shape of the dose curve; as a rule, active = well fitted curve in the direction sought with a large enough effect; inconclusive = small, poorly fitted or top-dose-only effect, or another doubt; inactive = no such curve, though single readings can be large; an effect the other way counts as inactive or inconclusive.
# Assays:
# [1] = target: Alpha-galactosidase (Coffea arabica) (UniProt Q42656); assay: Counterscreen for Glucocerebrosidase Inhibitors: qHTS Assay for Coffee Bean alpha-Galactosidase at pH 4.5 (AID 957); also: series mostly up to about 77 µM
# Outline: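 Quantitative HTS of compounds (0.7 nM to 77 uM) against coffee bean alpha-galactosidase at pH 4.5, measuring 4-methylumbelliferone fluorescence released from 80 uM substrate.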
# [2] = target: Alpha-galactosidase (Coffea arabica) (UniProt Q42656); assay: Counterscreen for Glucocerebrosidase Inhibitors: qHTS Assay for Coffee Bean alpha-Galactosidase at pH 5.9 (AID 998)
# Outline: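 In 50 mM citric acid pH 5.9 with 0.005% Tween-20, coffee bean enzyme hydrolyses 80 uM 4-MU alpha-D-galactopyranoside over 20 min at RT. Activity is normalized to controls; AC50 comes from Hill-modelled concentration-response data.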
# [3] = MultiTox-Fluor Cytotoxicity Assay - LYMP1-002 - Dead Cells (AID 960); also: potency is read from the fitted curve at half-maximal effect; nearly all actives have a fitted effect of over 60% in size
# Outline: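 Concentration-dependent increases in membrane-leaked protease activity are quantified in LYMP1-002 cells after 16 hr treatment; values are normalized against DMSO and tetraoctylammonium bromide (15 uM) controls and AC50 derived by Hill modeling.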
# Sequence of Alpha-galactosidase (Coffea arabica) (Q42656 whole entry, looked up): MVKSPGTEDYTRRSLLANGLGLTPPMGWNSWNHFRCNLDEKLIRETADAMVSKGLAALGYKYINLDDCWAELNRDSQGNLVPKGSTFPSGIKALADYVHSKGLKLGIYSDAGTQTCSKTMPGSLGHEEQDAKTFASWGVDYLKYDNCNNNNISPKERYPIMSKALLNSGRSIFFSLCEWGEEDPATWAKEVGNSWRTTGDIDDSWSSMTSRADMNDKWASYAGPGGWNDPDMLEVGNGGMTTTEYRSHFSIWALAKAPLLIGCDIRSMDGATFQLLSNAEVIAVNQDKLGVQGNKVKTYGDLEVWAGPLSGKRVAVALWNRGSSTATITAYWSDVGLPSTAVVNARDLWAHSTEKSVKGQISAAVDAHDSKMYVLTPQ
Compound,outcome [1],outcome [2],Potency [3]
CCCCCCCCCCCCC/C=C\[C@@H](O)[C@@H](N)CO,inactive,inactive,
Cc1cccc(C)c1OC[C@@H](N)C(C)C,inactive,inactive,
C[C@H]1CN(S(=O)(=O)c2cccc3cnccc23)CCN1,inactive,inactive,
COC(=O)[C@H](N)Cc1ccc(Cl)cc1,inactive,inactive,
N[C@H](C(=O)O)[C@@H]1C[C@@H]1C(=O)O,inactive,inactive,
Fc1cccc(/C=N\N=C/c2cccc(F)c2)c1,inactive,inactive,
O[C@@](CCN1CCCCC1)(c1ccccc1)C1CCCCC1,inactive,inactive,
CCOC(=O)C1=C(C)NC(C)=C(C(=O)OC)[C@H]1c1cccc([N+](=O)[O-])c1,inactive,inactive,
Cc1ccccc1[C@@H](OCCN(C)C)c1ccccc1,inactive,inactive,
N[C@H](CCC(=O)NCS(=O)(=O)O)C(=O)O,inactive,inactive,
CCCCC[C@H](O)c1cccc(OCc2ccc3ccccc3n2)c1,inactive,inactive,
CCCCCCCCCCCCCCCCCCOC[C@@H](COP(=O)([O-])OCC[N+](C)(C)C)OC,inactive,inactive,
CCCCOc1cc(C[C@@H]2CNC(=O)N2)ccc1OC,inactive,inactive,
N[C@H](Cc1ccc(F)cc1)C(=O)O,inactive,inactive,
OC[C@@H]1O[C@@H](n2cnc3c(NC4CCCCC4)ncnc32)[C@@H](O)[C@H]1O,inactive,inactive,
CN(C)CC[C@@H](c1ccccc1)c1ccccn1,inactive,inactive,
COC(=O)C1=C(C)NC(C)=C(C(=O)OCCN(C)Cc2ccccc2)[C@@H]1c1cccc([N+](=O)[O-])c1,inactive,inactive,
O=C(O)CCC(=O)N1CCC[C@H]1C(=O)O,inactive,inactive,
O=C(O)[C@H]1CN(CCCP(=O)(O)O)CCN1,inactive,inactive,
NCCC[C@@](N)(C(=O)O)C(F)F,inactive,inactive,
C[C@H](N)C1CCC(C(=O)Nc2ccncc2)CC1 (stereo partly drawn),inactive,inactive,
C[C@@H](CCc1ccc(O)cc1)NCCc1ccc(O)c(O)c1,inactive,inactive,
CSc1ccc2c(c1)N(CC[C@H]1CCCCN1C)c1ccccc1S2,inactive,inactive,
CO[C@]1(NC(=O)CSCC#N)C(=O)N2C(C(=O)O)=C(CSc3nnnn3C)CS[C@H]21,inactive,inactive,
O=C(O)CNC(=O)[C@@H](CS)Cc1ccccc1,inactive,inactive,
CN(C)c1ccc(/C=C2/C(=O)Nc3ccccc32)cc1,inactive,inactive,

Compound,outcome [1],outcome [2],Potency [3]
CCCCCCCCCC(=O)N[C@@H](CN1CCOCC1)[C@@H](O)c1ccccc1,inactive,inactive,
CN1CCN2c3ccccc3Cc3ccccc3[C@@H]2C1,inactive,inactive,
CC(C)C[C@H](NC(=O)[C@@H]1O[C@H]1C(=O)O)C(=O)NCCCCN=C(N)N,inactive,inactive,
CN1Cc2c(N)cccc2[C@H](c2ccccc2)C1,inactive,inactive,
O=[N+]([O-])c1ccc(CSc2ncnc3c2ncn3[C@@H]2O[C@@H](CO)[C@@H](O)[C@H]2O)cc1,inactive,inactive,
CC1=C(C(=O)O)N2C(=O)[C@@H](NC(=O)[C@@H](N)c3ccccc3)[C@@H]2SC1,inactive,inactive,
NC(N)=N[C@H](CCC(=O)O)C(=O)O,inactive,inactive,
CC(C)(C)NC[C@H](O)c1cc(O)cc(O)c1,inactive,inactive,
O=C(/C=C\c1ccc(O)c(O)c1)OCCc1ccccc1,inactive,inactive,
CC(=O)O[C@]1(C(C)=O)CC[C@@H]2[C@@H]3C=C(Cl)C4=CC(=O)[C@H]5C[C@@H]5[C@]4(C)[C@H]3CC[C@]21C,inactive,inactive,
CN1CCN([C@@H]2Cc3ccccc3Sc3ccc(Cl)cc32)CC1,inactive,inactive,
COc1cc2nc(N3CCN(C(=O)[C@H]4CCCO4)CC3)nc(N)c2cc1OC,inactive,inactive,
OCCN1CCN(CC/C=C2\c3ccccc3Sc3ccc(C(F)(F)F)cc32)CC1,inactive,inactive,
COc1c2c(nc3ccccc13)O[C@@H]([C@@](C)(O)CO)C2,inactive,inactive,
OC[C@@H]1O[C@@H](n2cnc3c(NC4CCCC4)ncnc32)[C@@H](O)[C@H]1O,inactive,inactive,
CSc1nc(N)c2ncn([C@@H]3O[C@@H](COP(=O)(O)OP(=O)(O)OP(=O)(O)O)[C@@H](O)[C@H]3O)c2n1,inactive,inactive,
C=C(C)[C@@H]1CC=C(C(=O)O)CC1,inactive,inactive,
CNC(=O)[C@@H]1O[C@@H](n2cnc3c(NCc4cccc(I)c4)ncnc32)[C@H](O)[C@@H]1O,inactive,inactive,
Cc1c(C)c2c(c(C)c1O)CC[C@@](C)(CN1CCN(c3cc(N4CCCC4)nc(N4CCCC4)n3)CC1)O2,inactive,inactive,
CN(C)[C@@H]1C(=O)C(C(N)=O)=C(O)[C@]2(O)C(=O)C3=C(O)c4c(O)ccc(Cl)c4[C@H](O)[C@H]3C[C@@H]12,inactive,inactive,
CC(C)(C)c1ccc(S(=O)(=O)/C=C\C#N)cc1,inactive,inactive,
COc1cccc(OC)c1OCCNC[C@@H]1CSc2ccccc2O1,inactive,inactive,
Nc1nc(Cl)nc2c1ncn2[C@@H]1O[C@@H](CO)[C@@H](O)[C@H]1O,inactive,inactive,
CC(=O)[C@@]1(O)Cc2c(O)c3c(c(O)c2[C@H](O[C@H]2C[C@H](N)[C@H](O)[C@H](C)O2)C1)C(=O)c1ccccc1C3=O,inactive,inactive,
COc1ccc(NC(=O)/C=C\c2ccc(Cl)cc2)cc1,inactive,inactive,
O=c1n(CC2CO2)c(=O)n(CC2CO2)c(=O)n1CC1CO1 (stereo not drawn),,,31.6 µM (active)
